Measured values from PubChem BioAssay (Tox21).
Where “and” joins values, the source holds several entries; their conditions need not be identical. Identical values can stand only once. Inconclusive results are not listed. Calls of active or inactive are those of the source. Unless noted, calls follow the shape of the dose curve; as a rule, active = well fitted curve in the direction sought with a large enough effect in the repeat runs; inconclusive = weak or mixed curves; inactive = no such curve, though single readings can be large; an effect the other way counts as inactive or inconclusive.

Experiments:
[1] = A CellTox Green Cytotoxicity Assay to monitor cytotoxicity in HEK293 cells - 32 hour (AID 1224881); also: nearly all actives have a fitted effect of over 40% in size; also: potency is read from the fitted curve at half-maximal effect
In short: (§1)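 Cells (HEK293, 600/well) and dye reagent are dispensed together. After 5 h at 37 C, 23 nL compound is pinned in. Plates stay at 37 C for 40 h with fluorescence read at 0h, 8h, 16h, 24h, 32h and 40h.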

[2] = A CellTox Green Cytotoxicity Assay to monitor cytotoxicity in HepG2 cells - 0 hour (AID 1224882); also: nearly all actives have a fitted effect of over 35% in size
In short: (§2)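 Cells and non-lytic dye reagent are dispensed together (600 HepG2 cells/well) and incubated 5 h before DMSO compound transfer. Kinetic fluorescence is then recorded in the same wells during 40 h at 37 C.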

[3] = A CellTox Green Cytotoxicity Assay to monitor cytotoxicity in HEK293 cells - 8 hour (AID 1224884); also: nearly all actives have a fitted effect of over 35% in size
In short: as §1

[4] = qHTS RealTime-Glo MT Cell Viability Assay in HepG2 cells - 16 hour (AID 1224885); also: nearly all actives have a fitted effect of over 50% in size; also: potency is read from the fitted curve at half-maximal effect
In short: (§3)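 Real-time, nonlytic viability: 600 HepG2 cells/well mixed with NanoLuc enzyme plus prosubstrate; 5 h settle, compound (DMSO) added by pintool; luminescence monitored over 40 h at 37 C.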

[5] = qHTS RealTime-Glo MT Cell Viability Assay in HEK293 cells - 8 hour (AID 1224887); also: nearly all actives have a fitted effect of over 50% in size; also: potency is read from the fitted curve at half-maximal effect
In short: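 Real-time viability in HEK293: signal arises when living cells convert a prosubstrate for NanoLuc in the medium, so luminescence tracks viable cell number. Compound (23 nL, DMSO) added 5 h post-seeding; kinetic reads at 0–40 h, 37 C.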

[6] = A CellTox Green Cytotoxicity Assay to monitor cytotoxicity in HEK293 cells - 16 hour (AID 1224888); also: nearly all actives have a fitted effect of over 35% in size; also: potency is read from the fitted curve at half-maximal effect
In short: as §1

[7] = qHTS RealTime-Glo MT Cell Viability Assay in HepG2 cells - 0 hour (AID 1224889); also: nearly all actives have a fitted effect of over 50% in size
In short: as §3

[8] = A CellTox Green Cytotoxicity Assay to monitor cytotoxicity in HepG2 cells - 8 hour (AID 1224890); also: nearly all actives have a fitted effect of over 45% in size; also: potency is read from the fitted curve at half-maximal effect
In short: as §2

[9] = qHTS assay to identify small molecule antagonists of the estrogen receptor alpha (ER-alpha) signaling pathway using the BG1 cell line in the presence of 0.1 nM 17-beta-estradiol - cell viability counter screen (AID 1259241); also: nearly all actives have a fitted effect of over 40% in size; also: potency is read from the fitted curve at half-maximal effect
In short: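 Following 5 days in phenol red-free medium with charcoal-stripped serum, VM7Luc4E2 cells received test compounds alongside 0.1 nM 17beta-estradiol (final) at 37C for 22 hr. Live cells were then quantified via protease-substrate fluorescence.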

[10] = qHTS assay to identify small molecule antagonists of the androgen receptor (AR) signaling pathway using the MDA cell line in the presence of 0.5 nM R1881 - cell viability counter screen (AID 1259242); also: nearly all actives have a fitted effect of over 45% in size; also: potency is read from the fitted curve at half-maximal effect
In short: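 Steps: plate MDA-kb2 cells, rest 5 hr at 37C without CO2; pin in compounds in DMSO; add R1881 to 0.5 nM final; incubate 16 hr; add CellTiter-Fluor, 30 min; read fluorescence.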

[11] = qHTS assay to identify small molecule HDAC inhibitors (AID 1259364); also: potency is read from the fitted curve at half-maximal effect;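 also: wild-type HCT-116 cells with endogenous class I/II HDAC activity; nearly all actives have a fitted effect of over 45% in size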
In short: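 Cells (HCT-116, wild type) are seeded at 1,500 per well, incubated overnight, treated with compound in DMSO for 2 hr, then developed with HDAC-Glo I/II reagent for 30 min at room temperature.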

[12] = qHTS assay to identify small molecule HDAC inhibitors - cell viability counter screen (AID 1259365); also: nearly all actives have a fitted effect of over 50% in size; also: potency is read from the fitted curve at half-maximal effect
In short: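 HCT-116 wild-type, overnight attachment; 2hr drug exposure, 37C; CellTiter-Glo luminescent ATP readout after 30min RT.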

[13] = qHTS assay to identify small molecule agonists of the sonic hedgehog signaling (Shh) pathway - cell viability counter screen (AID 1259366); also: nearly all actives have a fitted effect of over 50% in size; also: potency is read from the fitted curve at half-maximal effect
In short: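 Compounds in DMSO were pin-transferred onto 3T3 Gli1-Luc cells that had settled 4hr; plates then stood 24hr at 37C and 5% CO2. One hour before the end, CellTiter-Fluor was added and fluorescence recorded.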

[14] = qHTS assay to identify small molecule antagonists of the sonic hedgehog signaling (Shh) pathway - cell viability counter screen (AID 1259367); also: nearly all actives have a fitted effect of over 55% in size; also: potency is read from the fitted curve at half-maximal effect
In short: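 CellTiter-Fluor signal in conditioned medium-stimulated 3T3 Gli1-Luc cells, 23 hr compound exposure, 37C.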

[15] = qHTS assay to identify small molecule agonists of the sonic hedgehog signaling (Shh) pathway (AID 1259368; calls by dose curve;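 also: NIH/3T3-derived 3T3Gli1-Luc cells carrying a stable Gli1-driven firefly luciferase reporter; series mostly up to about 92 µM; nearly all actives have a fitted effect of over 15% in size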)
In short: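 Cells of a mouse NIH/3T3 clone stably expressing luciferase under the Gli1 transcriptional response element are exposed to test chemicals for 24 hr at 37 C. Pathway activation is detected as a rise in luminescence.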

[16] = qHTS RealTime-Glo MT Cell Viability Assay in HEK293 cells - 24 hour (AID 1224886)
In short: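 Cells + reagent dispensed (600 cells/well, HEK293) → 5 h at 37 C/5% CO2 → 23 nL compound in DMSO pinned → 40 h at 37 C → luminescence read at 0, 8, 16, 24, 32, 40 h.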

[17] = A CellTox Green Cytotoxicity Assay to monitor cytotoxicity in HepG2 cells - 32 hour (AID 1224883); also: nearly all actives have a fitted effect of over 50% in size; also: potency is read from the fitted curve at half-maximal effect
In short: as §2

[18] = molecular target: Estrogen receptor (Homo sapiens) (UniProt P03372); assay: qHTS assay to identify small molecule antagonists of the estrogen receptor alpha (ER-alpha) signaling pathway using the BG1 cell line in the presence of 0.1 nM 17-beta-estradiol (AID 1259244); also: nearly all actives have a fitted effect of over 50% in size
In short: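 Antagonist mode: compounds in DMSO are pinned onto VM7Luc4E2 reporter cells, 0.1 nM final 17beta-estradiol is added, and after 22 h at 37C luciferase luminescence is measured with ONE-Glo.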

[19] = qHTS assay to identify small molecule phospholipidosis (PLD) inducers (AID 1259344; active = well fitted curve in the direction sought with a large enough effect; an effect the other way counts as inactive or inconclusive)
In short: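 Accumulated phospholipid, stained red by LipidTOX during 24 h compound treatment of HepG2 cells at 37 C, is quantified from images as pit number and intensity, normalised per cell using Hoechst-stained nuclei.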

Measured: Potency

Estrogen receptor (Homo sapiens), sequence (P03372 whole entry, looked up): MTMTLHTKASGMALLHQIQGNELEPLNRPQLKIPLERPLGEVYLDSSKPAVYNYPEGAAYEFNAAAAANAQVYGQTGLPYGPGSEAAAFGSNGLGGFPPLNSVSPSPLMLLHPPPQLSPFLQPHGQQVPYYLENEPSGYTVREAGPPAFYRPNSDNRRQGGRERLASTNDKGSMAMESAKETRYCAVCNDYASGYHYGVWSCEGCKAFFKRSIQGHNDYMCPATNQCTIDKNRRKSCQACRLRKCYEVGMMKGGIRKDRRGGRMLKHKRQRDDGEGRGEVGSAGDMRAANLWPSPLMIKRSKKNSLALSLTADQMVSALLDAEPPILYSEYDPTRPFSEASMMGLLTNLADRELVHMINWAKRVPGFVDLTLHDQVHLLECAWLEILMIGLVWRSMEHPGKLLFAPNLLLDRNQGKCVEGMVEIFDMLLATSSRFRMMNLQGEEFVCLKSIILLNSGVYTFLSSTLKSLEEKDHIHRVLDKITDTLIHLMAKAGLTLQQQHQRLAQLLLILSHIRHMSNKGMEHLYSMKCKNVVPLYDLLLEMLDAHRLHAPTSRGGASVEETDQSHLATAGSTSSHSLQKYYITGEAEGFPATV

Oc1cccc(Cl)c1Cl
inactive: [1] | [2] | [3] | [4] | [5] | [6] | [7] | [8] | [9] | [10] | [11] | [12] | [13] | [14] | [15]

CCC1COC(Cn2cncn2)(c2ccc(Cl)cc2Cl)O1 (stereo not drawn)
inactive: [1] | [2] | [3] | [4] | [5] | [6] | [7] | [8] | [9] | [10] | [11] | [12] | [13] | [14] | [15]

O=S(=O)(O)F
inactive: [1] | [2] | [3] | [4] | [16] | [5] | [6] | [7] | [8] | [9] | [10] | [11] | [12] | [13] | [14] | [15]

O=C(Cl)c1ccccc1F
inactive: [1] | [2] | [3] | [4] | [16] | [5] | [6] | [7] | [8] | [9] | [10] | [11] | [12] | [13] | [14] | [15]

Clc1ccc(C(c2ccc(Cl)cc2)C(Cl)Cl)cc1
active: [1] 49 µM | [5] 44.4 µM and 38.9 µM
inactive: [2] | [17] | [4] | [6] | [7] | [8] | [9] | [10] | [18] | [12] | [13] | [14] | [15]

CCCCON=O
inactive: [1] | [2] | [17] | [4] | [5] | [6] | [7] | [8] | [9] | [10] | [11] | [12] | [13] | [14] | [15]

Cc1cc2c3c(c1)C(c1ccccc1)=N[C@@H](NC(=O)c1ccncc1)C(=O)N3CC2
inactive: [1] | [2] | [17] | [4] | [5] | [6] | [8] | [9] | [10] | [18] | [11] | [12] | [13] | [14] | [15]

O=c1[nH]c(Cl)c(Cl)cc1Cl
inactive: [1] | [2] | [3] | [4] | [16] | [5] | [6] | [7] | [8] | [9] | [10] | [12] | [13] | [14] | [15]

COc1ccc2[nH]cc(CCN(C(C)C)C(C)C)c2c1
inactive: [1] | [2] | [3] | [4] | [5] | [6] | [7] | [8] | [9] | [10] | [19] | [11] | [12] | [13] | [14] | [15]

C#CC1(O)CCCCC1
inactive: [1] | [2] | [3] | [4] | [16] | [5] | [6] | [7] | [8] | [9] | [10] | [11] | [12] | [13] | [14] | [15]

CC(O)C(=O)[O][Hg][c]1ccccc1 (stereo not drawn)
active: [1] 3.09 µM | [17] 2.19 µM | [4] 2.19 µM | [5] 1.55 µM | [6] 24.5 µM | [8] 2.75 µM | [9] 12.2 µM | [10] 6.11 µM | [11] 4.33 µM | [12] 4.33 µM | [13] 0.969 µM | [14] 1.22 µM
inactive: [2] | [7] | [15]

CC1(C)C(C=C(Cl)Cl)C1C(=O)OC(C#N)c1ccc(F)c(Oc2ccccc2)c1 (stereo not drawn)
inactive: [1] | [2] | [17] | [16] | [6] | [7] | [8] | [9] | [10] | [18] | [11] | [12] | [13] | [14] | [15]

COC(=O)c1ccccc1S(=O)(=O)NC(=O)Nc1nc(C)nc(OC)n1
inactive: [1] | [2] | [3] | [4] | [5] | [6] | [7] | [8] | [9] | [10] | [11] | [12] | [13] | [14] | [15]

CC(C)C(Br)C(=O)NC(N)=O (stereo not drawn)
inactive: [1] | [2] | [3] | [4] | [16] | [5] | [6] | [7] | [8] | [9] | [10] | [18] | [19] | [11] | [12] | [13] | [14] | [15]

O=[N+]([O-])c1ccc(CCl)cc1
inactive: [1] | [2] | [3] | [4] | [16] | [5] | [6] | [7] | [8] | [9] | [10] | [11] | [12] | [13] | [14] | [15]
